# Laboratory results published in PubChem BioAssay (NCATS).
# Unmarked numbers belong to inactive results. Inconclusive results are not listed. A call without a number means that no potency is given here. Calls of active or inactive are those of the source. Unless noted, calls follow the shape of the dose curve; as a rule, active = well fitted curve in the direction sought with a large enough effect; inconclusive = small, poorly fitted or top-dose-only effect, or another doubt; inactive = no such curve, though single readings can be large; an effect the other way counts as inactive or inconclusive.
# Columns and labels:
# [1] = biological target: Mitogen-activated protein kinase 10 (Mus musculus) (UniProt Q61831); assay: JNK3 AlphaScreen Assay (AID 530; active = well fitted curve in either direction with a large enough effect, not every such curve was filed as active;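 also: kinase came from lysate of stimulated human HepG2 cells; signal reports phosphorylation of biotinylated GST-cJun 1-79 at Ser73 with 10 µM ATP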)
# In short: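 Biotinylated GST-cJun(1-79) served as substrate for JNK3 in HepG2 lysates stimulated with IL-1beta and TNF-alpha. ATP was 10 uM final, pH 7.6. Ser73 phosphorylation was quantified by AlphaScreen (680 nm excitation).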
# [2] = Cell Viability - N2a (AID 540); details: N2a mouse neuroblastoma cell viability; activity change, negative = cytotoxicity: at 92.2 µM (top of the series);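 also: cells exposed to compound for 40 h at 37 °C; nearly all actives have a fitted effect of over 45% in size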; also: potency is read from the fitted curve at half-maximal effect
# In short: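 In this qHTS cytotoxicity screen, ATP-dependent luciferase luminescence reports viable N2a cells after a 40 hr compound exposure in complete culture medium. Potencies are AC50 values from standard Hill equation fits.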
# [3] = Cell Viability - HUV-EC-C (AID 542);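 also: cells exposed to compound for 40 hours; nearly all actives have a fitted effect of over 35% in size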; also: potency is read from the fitted curve at half-maximal effect
# In short: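 Concentration-dependent ATP loss in HUV-EC-C cells is the measure. Exposure lasts 40 hr at 37 °C; luminescence follows CellTiter-Glo addition, and Hill fits give AC50.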
# [4] = Cell Viability - SH-SY5Y (AID 544); details: SH-SY5Y neuroblastoma cell viability; viability change, negative = cytotoxic: at 92.2 µM (top of the series);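 also: cells exposed to compound for 40 hours; nearly all actives have a fitted effect of over 55% in size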; also: potency is read from the fitted curve at half-maximal effect
# In short: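 Quantitative HTS in SH-SY5Y neuroblastoma cells, 40 hr treatment at 37 °C, ATP content by luciferase luminescence; AC50 from Hill fits.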
# [5] = Cell Viability - Mesenchymal (AID 546); details: mesenchymal cells viability, qHTS; activity change, negative = cytotoxicity: at 91.7 µM (top of the series);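 also: cells exposed to compound for 40 hours before reading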; also: potency is read from the fitted curve at half-maximal effect
# In short: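 In this qHTS cytotoxicity format, glomerulus-derived human mesenchymal kidney cells received compound for 40 hr, then luciferase-based ATP quantitation. Concentration-response data were fitted with the Hill equation.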
# [6] = biological target: 3',5'-cyclic-AMP phosphodiesterase 4B (Homo sapiens) (UniProt Q07343); assay: qHTS Assay for Inhibitors of PDE-IV (AID 607; active = well fitted activation curve with a large enough effect in the main read-out, with a control signal flat, not every such curve was filed as active)
# In short: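 Cell-based read-out of cAMP via a modified cyclic nucleotide-gated channel and membrane potential dye (535/590 nm) in HEK293 cells expressing PDE4 endogenously. Compounds tested up to 22.9 uM final; 100 uM RO 20-1724 reference.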
# [7] = Cellular Toxicity (caspase-3) HepG2 (AID 654); also: potency is read from the fitted curve at half-maximal effect;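 as to caspase-3 activation: cells exposed to compound for 16 hours before reading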
# In short: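 Concentration-response AC50 values reflect caspase-3/7 induction in HepG2 cells after 16 hours of compound exposure, quantified by luminescence from liberated aminoluciferin and referenced to 100 uM tamoxifen as full stimulation.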
# [8] = Cellular Toxicity (caspase-3) Jurkat (AID 655); details: Jurkat caspase-3 activation, luminescence, DMSO = 0%, tamoxifen = 100%; at 92.2 µM (top of the series);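 also: cells exposed to compound for 16 h at 37 °C before reading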
# In short: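 Caspase 3/7 activation is scored as increased luminescence in Jurkat cells cultured with compound for 16 hours in complete medium. AC50 values come from Hill fits of qHTS concentration-response data normalized to DMSO and 100 uM tamoxifen controls.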
# [9] = Cellular Toxicity (caspase-3) HUV-EC-C (AID 656); also: potency is read from the fitted curve at half-maximal effect
# In short: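 Read-out: luminescence proportional to caspase 3/7 activity, measured 20 min after adding Caspase-Glo 3/7 reagent. Cells (HUV-EC-C) had received compound for 16 hr at 37°C. Increases relative to DMSO and 100 uM tamoxifen gave concentration-response AC50 values.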
# [10] = Cellular Toxicity (caspase-3) SHSY5Y (AID 657)
# In short: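 Cells plated and incubated 5 h at 37 °C, dosed over a concentration range, incubated 16 h, then given Caspase-Glo 3/7 reagent for 1 h at room temperature before luminescence reading. Staurosporine (10 uM) defined full stimulation.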
# [11] = Cellular Toxicity (caspase-3) BJ (AID 658)
# In short: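 Plated BJ cells (1000/well) rested 5 hr, received compound for 16 hr at 37 °C, then Caspase-Glo 3/7 reagent for 1 hr at room temperature before luminescence reading.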
# [12] = Cellular Toxicity (caspase-3) MRC-5 (AID 659); details: Potency: caspase-3 activation; also: potency is read from the fitted curve at half-maximal effect
# In short: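 Apoptosis readout in MRC-5 cells: luciferase light generated after caspase 3/7 cleaves a peptide-aminoluciferin substrate, measured post 16 hr compound incubation at 37 °C.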
# [13] = Cellular Toxicity (caspase-3) Mesangial (AID 660); details: mesangial cells, normalized: DMSO 0%, 100 µM tamoxifen 100%; at 91.7 µM (top of the series);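 also: cells exposed to compound for 16 h before the caspase read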
# In short: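 AC50 values come from Hill-equation fits of caspase 3/7 activation, measured as Caspase-Glo luminescence in human glomerular mesangial cells exposed to compound for 16 h at 37 °C; 100% set by 100 uM tamoxifen.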
# [14] = Cellular Toxicity (caspase-3) SK-N-SH (AID 661); also: potency is read from the fitted curve at half-maximal effect
# In short: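 Apoptosis readout in SK-N-SH neuroblastoma: Caspase-Glo 3/7 luminescence following 16 hr treatment in complete culture medium. Normalization used DMSO and 10 uM staurosporine controls.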
# [15] = Cellular Toxicity (caspase-3) H-4-II-E (AID 663); details: H-4-II-E rat hepatoma, scaled: DMSO 0%, 100 µM tamoxifen 100%; at 92.2 µM (top of the series);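 also: cells exposed to compound for 16 hr before readout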
# In short: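 Caspase 3/7 activation measured in H-4-II-E cells in complete culture medium after 16 hr treatment at 37 °C, using luciferase-coupled substrate readout; AC50 values come from Hill-equation fits of normalized concentration-response data.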
# [16] = Cellular Toxicity (caspase-3) Hek293 (AID 664); details: HEK293 caspase-3 activation; caspase-3 activation: at 92.2 µM (top of the series), DMSO = 0%, 100 µM tamoxifen = 100%;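 also: cells exposed to compound for 16 h at 37 °C before readout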; also: potency is read from the fitted curve at half-maximal effect
# In short: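 Apoptosis readout: Caspase-Glo 3/7 signal in human HEK293 cells following 16-hour compound incubation. Responses scaled between DMSO baseline and 100 uM tamoxifen.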
# [17] = Cellular Toxicity (caspase-3) N2a (AID 665); details: Potency: caspase-3 activation;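 also: compound exposure lasted 16 h at 37 °C before readout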; also: potency is read from the fitted curve at half-maximal effect
# In short: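 Concentration-response qHTS: compound-induced caspase-3/7 luminescence in N2a cells (16 h, 37 °C), relative to DMSO and 10 uM staurosporine controls; AC50 obtained using the standard Hill equation.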
# [18] = Cellular Toxicity (caspase-3) NIH 3T3 (AID 666);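 also: caspase signal read after 16 h compound exposure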
# In short: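 Activity: caspase-3/7 induction, NIH 3T3 cells, 16 hr treatment at 37°C, luminescent Caspase-Glo detection; AC50 via Hill equation.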
# [19] = Cell Viability - NIH 3T3 (AID 541); details: NIH 3T3 cell viability, qHTS; at 92.2 µM (top of the series);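 also: cells exposed to compound for 40 hours; nearly all actives have a fitted effect of over 25% in size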
# In short: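 In this cytotoxicity screen, acute toxicity is scored as an ATP drop measured by CellTiter-Glo in NIH 3T3 fibroblasts following a 40 hr, 37 °C incubation with compound.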
# [20] = Cell Viability - H-4-II-E (AID 543);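 also: cells exposed to compound for 40 hours; nearly all actives have a fitted effect of over 35% in size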; also: potency is read from the fitted curve at half-maximal effect
# In short: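 AC50 from Hill-modelled qHTS concentration-response curves. H-4-II-E rat hepatoma cells in complete medium, 40 hr exposure at 37 °C, viability by CellTiter-Glo ATP luminescence.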
# 3',5'-cyclic-AMP phosphodiesterase 4B (Homo sapiens), sequence (Q07343 whole entry, looked up): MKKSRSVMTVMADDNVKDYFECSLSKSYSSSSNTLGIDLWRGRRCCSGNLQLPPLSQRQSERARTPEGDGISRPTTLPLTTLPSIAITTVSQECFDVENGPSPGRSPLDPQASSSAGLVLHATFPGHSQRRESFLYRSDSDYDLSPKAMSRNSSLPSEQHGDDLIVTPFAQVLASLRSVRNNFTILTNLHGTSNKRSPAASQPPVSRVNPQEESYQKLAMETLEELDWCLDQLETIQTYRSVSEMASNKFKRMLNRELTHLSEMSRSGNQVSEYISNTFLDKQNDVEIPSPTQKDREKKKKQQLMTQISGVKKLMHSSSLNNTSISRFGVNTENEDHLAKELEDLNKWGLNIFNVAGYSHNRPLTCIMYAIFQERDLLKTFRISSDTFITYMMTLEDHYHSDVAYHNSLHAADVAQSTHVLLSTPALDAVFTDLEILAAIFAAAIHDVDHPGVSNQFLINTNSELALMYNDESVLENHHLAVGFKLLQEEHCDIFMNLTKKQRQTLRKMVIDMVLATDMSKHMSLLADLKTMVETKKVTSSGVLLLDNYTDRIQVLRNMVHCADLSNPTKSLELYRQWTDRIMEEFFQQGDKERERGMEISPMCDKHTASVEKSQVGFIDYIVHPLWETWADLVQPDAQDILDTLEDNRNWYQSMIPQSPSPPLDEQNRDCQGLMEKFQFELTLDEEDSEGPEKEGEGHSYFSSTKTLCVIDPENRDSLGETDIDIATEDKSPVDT
smiles,measurement,setting,value
O=c1c(-c2ccc(O)cc2)coc2cc(O)ccc12,outcome,[1],inactive
same,Potency,[2],inactive
same,Potency,[3],inactive
same,Potency,[4],inactive
same,Potency,[5],inactive
same,outcome,[6],inactive
same,Potency,[7],inactive
same,caspase-3 activation,[8],-7.71%
same,Potency,[9],inactive
same,outcome,[10],inactive
same,outcome,[11],inactive
same,Potency,[12],inactive
same,caspase-3 activation,[13],-3.39%
same,Potency,[14],inactive
same,caspase-3 activation,[15],-2.27%
same,Potency,[16],inactive
same,Potency,[17],inactive
same,outcome,[18],inactive
CCCNC(=O)NS(=O)(=O)c1ccc(Cl)cc1,outcome,[1],inactive
same,Potency,[2],inactive
same,"activity change, negative = cytotoxicity",[19],4.29%
same,Potency,[3],inactive
same,Potency,[20],inactive
same,Potency,[4],inactive
same,Potency,[5],inactive
same,outcome,[6],inactive
same,Potency,[7],inactive
same,caspase-3 activation,[8],-0.0991%
same,Potency,[9],inactive
same,outcome,[10],inactive
same,outcome,[11],inactive
same,Potency,[12],inactive
same,caspase-3 activation,[13],-0.968%
same,Potency,[14],inactive
same,caspase-3 activation,[15],-0.479%
same,Potency,[16],inactive
same,Potency,[17],inactive
same,outcome,[18],inactive
O=C(O)CCc1nc(-c2ccccc2)c(-c2ccccc2)o1,outcome,[1],inactive
same,outcome,[6],inactive
CN(C)CCC(c1ccccc1)c1ccccn1 (stereo not given),outcome,[1],inactive
same,Potency,[2],inactive
same,"activity change, negative = cytotoxicity",[19],-2.83%
same,Potency,[3],inactive
same,Potency,[20],inactive
same,Potency,[4],inactive
same,Potency,[5],inactive
same,Potency,[7],inactive
same,caspase-3 activation,[8],1.03%
same,Potency,[9],inactive
same,outcome,[10],inactive
same,outcome,[11],inactive
same,Potency,[12],inactive
same,caspase-3 activation,[13],0.331%
same,Potency,[14],inactive
same,caspase-3 activation,[15],1.53%
same,Potency,[16],inactive
same,Potency,[17],inactive
same,outcome,[18],inactive
CC1=C(/C=C/C(C)=C/C=C/C(C)=C/C(=O)Nc2ccc(O)cc2)C(C)(C)CCC1,outcome,[1],inactive
same,Potency,[2],31.6 µM (active)
same,"activity change, negative = cytotoxicity",[19],-85.6% (active)
same,Potency,[3],31.6 µM (active)
same,Potency,[20],20 µM (active)
same,Potency,[4],12.6 µM (active)
same,Potency,[5],31.6 µM (active)
same,Potency,[7],31.6 µM (active)
same,caspase-3 activation,[8],-0.319% (active)
same,Potency,[9],31.6 µM (active)
same,Potency,[12],31.6 µM (active)
same,caspase-3 activation,[13],91% (active)
same,Potency,[14],31.6 µM (active)
same,caspase-3 activation,[15],91.2% (active)
same,Potency,[16],31.6 µM (active)
same,Potency,[17],31.6 µM (active)
same,outcome,[18],inactive
Clc1ccc(Cn2c(CN3CCCC3)nc3ccccc32)cc1,outcome,[1],inactive
same,outcome,[6],inactive
CC(=O)CCCCn1c(=O)c2c(ncn2C)n(C)c1=O,outcome,[1],inactive
same,outcome,[6],inactive
CCn1cc(C(=O)O)c(=O)c2ccc(C)nc21,Potency,[2],inactive
same,"activity change, negative = cytotoxicity",[19],4.63%
same,Potency,[3],inactive
same,Potency,[20],inactive
same,Potency,[4],inactive
same,Potency,[5],inactive
same,Potency,[7],inactive
same,caspase-3 activation,[8],0.304%
same,Potency,[9],inactive
same,outcome,[10],inactive
same,outcome,[11],inactive
same,Potency,[12],inactive
same,caspase-3 activation,[13],-0.0498%
same,Potency,[14],inactive
same,caspase-3 activation,[15],-0.698%
same,Potency,[16],inactive
same,Potency,[17],inactive
same,outcome,[18],inactive
COc1ccccc1N1CCN(CCCNc2cc(=O)n(C)c(=O)n2C)CC1,outcome,[1],inactive
same,outcome,[6],inactive
CC(C)OC(=O)C(C)(C)Oc1ccc(C(=O)c2ccc(Cl)cc2)cc1,outcome,[6],inactive
O=c1cc(-c2ccc(O)cc2)oc2cc(O)cc(O)c12,Potency,[2],inactive
same,"activity change, negative = cytotoxicity",[19],-105% (active)
same,Potency,[3],inactive
same,Potency,[4],25.1 µM (active)
same,Potency,[5],inactive
same,outcome,[6],inactive
same,Potency,[7],inactive
same,caspase-3 activation,[8],8.24%
same,Potency,[9],inactive
same,outcome,[10],inactive
same,outcome,[11],inactive
same,Potency,[12],inactive
same,caspase-3 activation,[13],-2.47%
same,Potency,[14],inactive
same,caspase-3 activation,[15],9.21%
same,Potency,[16],inactive
same,Potency,[17],inactive
same,outcome,[18],inactive
CC1(C)CCC2=C(O1)c1ccccc1C(=O)C2=O,outcome,[1],inactive
same,outcome,[6],inactive
C[C@@H](O)[C@H]1C(=O)N2C(C(=O)O)=C(S[C@@H]3CN[C@H](C(=O)N(C)C)C3)[C@H](C)[C@H]12,outcome,[1],inactive
same,outcome,[6],inactive
NC(N)=Nc1nc(CSCC/C(N)=N/S(N)(=O)=O)cs1,outcome,[1],inactive
same,outcome,[6],inactive
CCN(CC)CCNC(=O)c1ccc(N)cc1,outcome,[1],inactive
same,outcome,[6],inactive
O=c1cc(-c2ccccc2)oc2cc(O)cc(O)c12,outcome,[6],inactive
CCN1CCC[C@H]1CNC(=O)c1cc(S(N)(=O)=O)ccc1OC,outcome,[1],inactive
same,outcome,[6],inactive
O=c1[nH]cnc2c1ncn2[C@H]1CC[C@@H](CO)O1,Potency,[2],inactive
same,"activity change, negative = cytotoxicity",[19],6.95%
same,Potency,[3],inactive
same,Potency,[20],inactive
same,Potency,[4],inactive
same,Potency,[5],inactive
same,Potency,[7],inactive
same,caspase-3 activation,[8],3.7%
same,Potency,[9],inactive
same,outcome,[10],inactive
same,outcome,[11],inactive
same,Potency,[12],inactive
same,caspase-3 activation,[13],-0.684%
same,Potency,[14],inactive
same,caspase-3 activation,[15],0.398%
same,Potency,[16],inactive
same,Potency,[17],inactive
same,outcome,[18],inactive
COc1ccc2c3c1OC1C[C@@H](O)C=C[C@@]31CCN(C)C2 (stereo not given in full),outcome,[1],inactive
same,outcome,[6],inactive
CCN(CC)CCOC(=O)c1ccc(N)cc1,outcome,[1],inactive
same,outcome,[6],inactive
C[N+](C)(C)CCCCCC[N+](C)(C)C,outcome,[1],inactive
same,outcome,[6],inactive
NCCS,outcome,[1],inactive
same,outcome,[6],inactive
Nc1ncnc2c1ncn2[C@@H]1O[C@@H](CO)[C@H](O)[C@H]1O,outcome,[1],inactive
same,outcome,[6],inactive
COCCCCC(=NOCCN)c1ccc(C(F)(F)F)cc1,outcome,[6],inactive
O=c1cc(-c2ccccc2)oc2cc(O)c(O)c(O)c12,outcome,[1],inactive
same,outcome,[6],inactive
CCCCCCCCCCCC1=C(O)C(=O)C=C(O)C1=O,outcome,[1],inactive
same,outcome,[6],inactive
CCN(CC)C(=O)c1ccc(O)c(OC)c1,outcome,[1],inactive
same,outcome,[6],inactive
